This passage reports outcome results from PubChem BioAssay.

For some assays here: Measured potencies and affinities stand elsewhere. Active and inactive are the calls of the source. Unless noted, the rule behind the calls is not given here.

Calcium-dependent protein kinase 4 (Plasmodium falciparum (isolate 3D7)), sequence (Q8IBS5 whole entry, looked up): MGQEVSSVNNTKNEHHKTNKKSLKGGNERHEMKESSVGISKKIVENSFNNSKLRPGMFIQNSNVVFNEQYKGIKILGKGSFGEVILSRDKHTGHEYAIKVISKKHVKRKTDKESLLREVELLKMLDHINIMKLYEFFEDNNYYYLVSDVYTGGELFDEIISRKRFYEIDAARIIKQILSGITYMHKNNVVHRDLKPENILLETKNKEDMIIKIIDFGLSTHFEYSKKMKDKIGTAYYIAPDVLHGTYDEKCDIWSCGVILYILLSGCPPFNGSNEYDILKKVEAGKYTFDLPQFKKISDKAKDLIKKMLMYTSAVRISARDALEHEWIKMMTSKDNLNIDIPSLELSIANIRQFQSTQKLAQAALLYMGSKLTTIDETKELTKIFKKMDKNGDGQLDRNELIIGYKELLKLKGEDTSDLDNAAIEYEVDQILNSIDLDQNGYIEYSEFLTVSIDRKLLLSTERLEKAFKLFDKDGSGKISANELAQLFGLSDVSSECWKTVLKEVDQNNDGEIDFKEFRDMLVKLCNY

For one test, the target named is Protein kinase 7 (PK7), Plasmodium falciparum 3D7 (PF3D7_0213400) (UniProt Q7YTF7). Nature of the test: inhibition of Plasmodium PK7 catalytic activity – biochemical, TCAMS antimalarial set, Kinase-Glo luminescence (AID 1159587). To be noted: recombinant PfPK7, Kinase-Glo ATP depletion luminescence. A general note: Kinase-Glo measures the ATP left after a reaction by luminescence.
Protein kinase 7 (PK7), Plasmodium falciparum 3D7 (PF3D7_0213400), sequence (Q7YTF7 1-343): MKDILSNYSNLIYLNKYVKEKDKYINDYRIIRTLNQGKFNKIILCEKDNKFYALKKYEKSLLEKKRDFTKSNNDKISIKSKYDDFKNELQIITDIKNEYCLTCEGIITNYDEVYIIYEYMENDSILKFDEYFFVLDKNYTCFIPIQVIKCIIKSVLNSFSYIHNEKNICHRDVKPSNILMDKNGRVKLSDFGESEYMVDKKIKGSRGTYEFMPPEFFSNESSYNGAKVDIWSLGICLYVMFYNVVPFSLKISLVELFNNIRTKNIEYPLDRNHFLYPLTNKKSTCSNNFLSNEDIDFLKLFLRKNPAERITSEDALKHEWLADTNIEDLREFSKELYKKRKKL
With `Cc1cc(N(C)CCCN(C)C)nc(Nc2ccc(Br)cc2)n1`, the result was inactive.

With `Cc1noc(C)c1-c1cccc(CNCc2cccc(-c3ccc(-c4nc5ccc(C(F)(F)F)cc5[nH]4)s3)c2)c1`, the result was inactive.

`CN(C(=O)C1(c2ccc(Cl)cc2)CC1)C1CCN(CCCCCNC(=O)/C=C/c2ccc(Cl)c(Cl)c2)CC1`: the outcome was inactive.

Turning to `Cc1cc(N[C@@H](CC(C)C)C(=O)Nc2ccccc2)nc(NCC2CCCCC2)n1`, the result was inactive.

Take `Nc1c2c(nc3ccc(NC(=O)CCCCCCc4ccccc4)cc13)CCCC2`: the outcome was inactive.

As to `O=C(/C=C/c1ccccc1Cl)NC1CCC(CN2CCC(c3c[nH]c4ccncc34)CC2)CC1` (stereo not given), the result was inactive.

Take `Cc1ccc(Cn2nc(Cl)c(N3CCCNCC3)cc2=O)cc1NC(=O)Nc1ccc(-c2ccccc2)cc1`: the result was inactive.

As to `COc1c(C2CCN(CCCCNC(=O)c3ccc(NC(=O)c4ccc(C#N)cc4)cc3)CC2)ccc2c1CCCC2`, the outcome was inactive.

As for `O=S(=O)(NCCN1CCCC1)c1ccc(-c2ccc(CNCc3ccc(F)cc3)cc2)s1`, the outcome was inactive.

As to `CCN(c1ccccc1)S(=O)(=O)c1ccc(OC)c(NC(=O)c2cccc(C(F)(F)F)c2)c1`, the result was inactive.

`O=C(Nc1cccc(C(F)(F)F)c1)c1ccc(S(=O)(=O)NCC2CCN(CC3CCCCC3)CC2)cc1`: the result was inactive.

With `Cc1cc(N(C)C2CCN(CC3CCCCC3)C2)nc(Nc2ccc(Br)cc2)n1` (stereo not given), the result was inactive.

Take `CC(=O)Nc1ccc(OCCCCN(Cc2ccccc2C(F)(F)F)c2ccc(C#N)c(C(F)(F)F)c2)cc1`: the result was inactive.

Consider `Cc1cccc2[nH]c(-c3cccc(-c4cccc(NC(=O)Nc5ccc(Cl)cc5)c4)c3)nc12`, for which the outcome was inactive.

Consider `CC(C)(C)c1ccc(CNC(=O)c2cc(CNC3CCNC3)ccc2O)cc1` (stereo not given), for which the outcome was inactive.

Take `Cc1cc(NC(=O)c2cccs2)ccc1OC1CCN(Cc2ccccc2)CC1`: the outcome was inactive.

With `CCOc1c(CNCCCNc2nc3ccccc3[nH]2)cc(I)cc1OC`, the result was inactive.

In the case of `Cc1ncccc1-c1cccc2c(NC(=O)Nc3ccc4nccc(N5CCN(C)CC5)c4c3)cccc12`, the outcome was inactive.

For `COc1cc(CNCCC(C)C)ccc1OCc1cccc(COc2ccc(CNCCC(C)C)cc2OC)c1`, the outcome was inactive.

Regarding `O=C(Cc1ccc(Cl)cc1)NC1CCN(c2ccnc3cc(Cl)ccc23)C1` (stereo not given), the outcome was inactive.

Consider `Cn1nccc1C(=O)NCCNCc1cccc(-c2ccc(-c3nc4ccc(C(F)(F)F)cc4[nH]3)s2)c1`, for which the outcome was inactive.

`CCNc1cc(C)nc(Nc2ccc(NC(=O)c3ccccc3)cc2)n1`: the result was inactive.

With `CCCn1cnc2cc(C(=O)Nc3ccc(-c4cccc(CN(C)C)c4)cc3)ccc2c1=O`, the outcome was inactive.

Turning to `c1ccc(COc2ccccc2COc2ccccc2-c2ccc3cccnc3n2)cc1`, the outcome was inactive.

For the molecule `COc1ccc2c(ccc3c2ncc2c(=O)n(-c4ccccc4)[nH]c23)c1`, the outcome was inactive.

`O=C(Nc1ccc(-c2nc3ccccc3[nH]2)cc1)c1cnc(Cl)c(Cl)c1`: the result was inactive.

`Nc1c(Cl)cc(C(O)CNCCCCCOCCc2ccccc2)cc1C(F)(F)F` (stereo not given): the outcome was inactive.

As to `CON(C)C(=O)[C@@H](CCCCNC(=O)OCc1ccccc1)NC(=O)OC(C)(C)C`, the result was inactive.

Turning to `CC(C)(C)C1CC(=O)C[C@@H]2C(=O)N(c3ccc(Br)cc3)C(=O)[C@H]12` (stereo not given in full), the result was inactive.

On to `CC1(C)CCCC(=Cc2ccc(Br)cc2)C1(O)Cn1ccnc1` (stereo not given), for which the result was inactive.

With `O=C(NCC1CC1)C1Cc2c([nH]c3ccc(Br)cc23)C2(CCN(CCc3ccccc3)CC2)N1` (stereo not given), the outcome was inactive.

In the case of `CCc1cn2c3c(cc(C(=O)N[C@@H](Cc4cc(F)cc(F)c4)[C@H](O)CNC4CCCCC4)cc13)N(C)S(=O)(=O)CC2`, the result was inactive.

Turning to `CC(CNC1CCN(CCn2c(=O)ccc3ccc(F)cc32)CC1)c1ccccc1` (stereo not given), the result was inactive.

Regarding `CC(CCCCOCCc1ccccc1)NCC(O)c1cc(Cl)c(N)c(Cl)c1` (stereo not given), the result was inactive.

As for `Cc1cc(N)c2cc(NC(=O)c3cccc(C(=O)Nc4ccc5nc(C)cc(N)c5c4)c3)ccc2n1`, the outcome was inactive.

Turning to `O=C(/C=C/c1ccc(Cl)c(Cl)c1)NCCCCCN1CCC(C(=O)Nc2ccc(Cl)c(Cl)c2)CC1`, the result was inactive.

For `NCC1CCCN1Cc1ccc(-c2cccc(-c3nc4ccc(C(F)(F)F)cc4[nH]3)c2)cc1` (stereo not given), the outcome was inactive.

Consider `COc1ccc(-c2nc(-c3ccc([N+](=O)[O-])cc3)no2)cc1OC`, for which the outcome was inactive.

For `CC(C)C[C@@H](/C=N/N1CCOC1=O)NC(=O)[C@H](CC(C)C)NC(=O)c1ccc(F)cc1`, the result was inactive.

`Cc1nc2ccc3ccc(CNc4ccc5c(c4)CN([C@H](CCC(=O)O)C(=O)O)C5=O)cc3c2c(=O)[nH]1`: the result was inactive.

A further test concerns the target Calcium-dependent protein kinase 4 (Plasmodium falciparum (isolate 3D7)) (UniProt Q8IBS5). Briefly: PfCDPK4 kinase inhibitors, biochemical, TCAMS library (AID 1159588; cut-off not given, nearly all actives have IC50 up to about 0.91 µM). To be noted: recombinant PfCDPK4, Kinase-Glo ATP depletion luminescence.
Consider `Cc1cc(N(C)CCCN(C)C)nc(Nc2ccc(Br)cc2)n1`, for which the result was inactive.

In the case of `Cc1noc(C)c1-c1cccc(CNCc2cccc(-c3ccc(-c4nc5ccc(C(F)(F)F)cc5[nH]4)s3)c2)c1`, the result was inactive.

Turning to `CN(C(=O)C1(c2ccc(Cl)cc2)CC1)C1CCN(CCCCCNC(=O)/C=C/c2ccc(Cl)c(Cl)c2)CC1`, the outcome was inactive.

Take `Cc1cc(N[C@@H](CC(C)C)C(=O)Nc2ccccc2)nc(NCC2CCCCC2)n1`: the result was inactive.

As to `Nc1c2c(nc3ccc(NC(=O)CCCCCCc4ccccc4)cc13)CCCC2`, the outcome was inactive.

`O=C(/C=C/c1ccccc1Cl)NC1CCC(CN2CCC(c3c[nH]c4ccncc34)CC2)CC1` (stereo not given): the result was inactive.

On to `Cc1ccc(Cn2nc(Cl)c(N3CCCNCC3)cc2=O)cc1NC(=O)Nc1ccc(-c2ccccc2)cc1`, for which the result was inactive.

In the case of `COc1c(C2CCN(CCCCNC(=O)c3ccc(NC(=O)c4ccc(C#N)cc4)cc3)CC2)ccc2c1CCCC2`, the outcome was inactive.

As to `O=S(=O)(NCCN1CCCC1)c1ccc(-c2ccc(CNCc3ccc(F)cc3)cc2)s1`, the outcome was inactive.

As for `CCN(c1ccccc1)S(=O)(=O)c1ccc(OC)c(NC(=O)c2cccc(C(F)(F)F)c2)c1`, the outcome was inactive.

Regarding `O=C(Nc1cccc(C(F)(F)F)c1)c1ccc(S(=O)(=O)NCC2CCN(CC3CCCCC3)CC2)cc1`, the result was inactive.

Take `Cc1cc(N(C)C2CCN(CC3CCCCC3)C2)nc(Nc2ccc(Br)cc2)n1` (stereo not given): the result was inactive.

On to `CC(=O)Nc1ccc(OCCCCN(Cc2ccccc2C(F)(F)F)c2ccc(C#N)c(C(F)(F)F)c2)cc1`, for which the result was inactive.

Regarding `Cc1cccc2[nH]c(-c3cccc(-c4cccc(NC(=O)Nc5ccc(Cl)cc5)c4)c3)nc12`, the result was inactive.

On to `CC(C)(C)c1ccc(CNC(=O)c2cc(CNC3CCNC3)ccc2O)cc1` (stereo not given), for which the result was inactive.

For the molecule `Cc1cc(NC(=O)c2cccs2)ccc1OC1CCN(Cc2ccccc2)CC1`, the result was inactive.

As to `CCOc1c(CNCCCNc2nc3ccccc3[nH]2)cc(I)cc1OC`, the outcome was inactive.

As to `Cc1ncccc1-c1cccc2c(NC(=O)Nc3ccc4nccc(N5CCN(C)CC5)c4c3)cccc12`, the result was inactive.

As for `COc1cc(CNCCC(C)C)ccc1OCc1cccc(COc2ccc(CNCCC(C)C)cc2OC)c1`, the outcome was inactive.

Regarding `O=C(Cc1ccc(Cl)cc1)NC1CCN(c2ccnc3cc(Cl)ccc23)C1` (stereo not given), the outcome was inactive.

On to `Cn1nccc1C(=O)NCCNCc1cccc(-c2ccc(-c3nc4ccc(C(F)(F)F)cc4[nH]3)s2)c1`, for which the outcome was inactive.

As to `CCNc1cc(C)nc(Nc2ccc(NC(=O)c3ccccc3)cc2)n1`, the result was inactive.

For `CCCn1cnc2cc(C(=O)Nc3ccc(-c4cccc(CN(C)C)c4)cc3)ccc2c1=O`, the result was inactive.

`c1ccc(COc2ccccc2COc2ccccc2-c2ccc3cccnc3n2)cc1`: the result was inactive.

As to `COc1ccc2c(ccc3c2ncc2c(=O)n(-c4ccccc4)[nH]c23)c1`, the result was inactive.

For the molecule `O=C(Nc1ccc(-c2nc3ccccc3[nH]2)cc1)c1cnc(Cl)c(Cl)c1`, the result was inactive.

With `Nc1c(Cl)cc(C(O)CNCCCCCOCCc2ccccc2)cc1C(F)(F)F` (stereo not given), the outcome was inactive.

Take `CON(C)C(=O)[C@@H](CCCCNC(=O)OCc1ccccc1)NC(=O)OC(C)(C)C`: the outcome was inactive.

For `CC(C)(C)C1CC(=O)C[C@@H]2C(=O)N(c3ccc(Br)cc3)C(=O)[C@H]12` (stereo not given in full), the outcome was inactive.

Consider `CC1(C)CCCC(=Cc2ccc(Br)cc2)C1(O)Cn1ccnc1` (stereo not given), for which the result was inactive.

As to `O=C(NCC1CC1)C1Cc2c([nH]c3ccc(Br)cc23)C2(CCN(CCc3ccccc3)CC2)N1` (stereo not given), the outcome was inactive.

`CCc1cn2c3c(cc(C(=O)N[C@@H](Cc4cc(F)cc(F)c4)[C@H](O)CNC4CCCCC4)cc13)N(C)S(=O)(=O)CC2`: the result was inactive.

For `CC(CNC1CCN(CCn2c(=O)ccc3ccc(F)cc32)CC1)c1ccccc1` (stereo not given), the result was inactive.

For `CC(CCCCOCCc1ccccc1)NCC(O)c1cc(Cl)c(N)c(Cl)c1` (stereo not given), the outcome was inactive.

Turning to `Cc1cc(N)c2cc(NC(=O)c3cccc(C(=O)Nc4ccc5nc(C)cc(N)c5c4)c3)ccc2n1`, the outcome was inactive.

With `O=C(/C=C/c1ccc(Cl)c(Cl)c1)NCCCCCN1CCC(C(=O)Nc2ccc(Cl)c(Cl)c2)CC1`, the outcome was inactive.

For `NCC1CCCN1Cc1ccc(-c2cccc(-c3nc4ccc(C(F)(F)F)cc4[nH]3)c2)cc1` (stereo not given), the outcome was inactive.

As to `COc1ccc(-c2nc(-c3ccc([N+](=O)[O-])cc3)no2)cc1OC`, the outcome was inactive.

As for `CC(C)C[C@@H](/C=N/N1CCOC1=O)NC(=O)[C@H](CC(C)C)NC(=O)c1ccc(F)cc1`, the outcome was inactive.

On to `Cc1nc2ccc3ccc(CNc4ccc5c(c4)CN([C@H](CCC(=O)O)C(=O)O)C5=O)cc3c2c(=O)[nH]1`, for which the result was inactive.
